The campaign covered roughly 200,000 compounds. About 4,500 (2.2%) were called active. Inconclusive results (about 12%) are left out. Calls come from the whole dose curve; as a rule, active = well fitted inhibition curve with a large enough effect; inconclusive = small, poorly fitted or top-dose-only effect, or effect the other way; inactive = flat fitted curve, though single readings scatter. The full list was thinned out, with actives kept by preference.
The compounds below were run against Cruzipain (Trypanosoma cruzi) (UniProt P25779) (assay: qHTS Assay for Promiscuous and Specific Inhibitors of Cruzain (without detergent)). Settings: purified cruzain, Z-FR-AMC fluorescence, no detergent.
Cruzipain (Trypanosoma cruzi), sequence (P25779 123-467 limits assumed): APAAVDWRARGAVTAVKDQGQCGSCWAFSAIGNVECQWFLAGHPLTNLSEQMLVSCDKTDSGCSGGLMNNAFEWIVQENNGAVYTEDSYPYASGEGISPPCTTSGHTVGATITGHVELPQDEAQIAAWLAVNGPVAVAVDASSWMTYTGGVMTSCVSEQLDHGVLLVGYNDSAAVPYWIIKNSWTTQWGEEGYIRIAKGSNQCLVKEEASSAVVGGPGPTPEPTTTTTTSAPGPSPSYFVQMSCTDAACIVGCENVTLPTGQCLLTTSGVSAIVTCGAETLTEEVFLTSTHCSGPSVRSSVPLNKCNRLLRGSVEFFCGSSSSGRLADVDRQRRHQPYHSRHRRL
In short: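 Purified cruzain at 1.5 nM, pre-incubated 15 min with compound at room temperature in 100 mM sodium acetate pH 5.5, 5 mM DTT, 0.00005% Triton X-100. Reaction started with 2 uM Z-FR-AMC; AMC fluorescence increase over 60 s gives rate.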
O=C(Nc1nc2c(s1)CCCC2)c1ccccc1F was tested, and the max response, negative = inhibition was -4.21% (inactive). For COC(=O)c1c(NC(=O)CCCOc2ccccc2)sc2c1CCC(C)C2 (stereo not given), the max response, negative = inhibition was 0.0824% (inactive). With COc1ccc(S(=O)(=O)N2CCCC(C(=O)Nc3ccc(NC(=O)c4ccccn4)cc3)C2)cc1 (stereo not given) the max response, negative = inhibition was -11.4% (inactive). For Cc1cccc(N2C(=O)c3cccnc3C2=O)c1, the max response, negative = inhibition was -4.26% (inactive). O=C1CCCN1CCCNc1ncnc2c1[nH]c1ccccc12 was tested, and the Potency was 20 µM (active). For CCNC(=S)N(CCc1c(C)[nH]c2ccc(C)cc12)Cc1ccco1, the max response, negative = inhibition was -13.2% (inactive). In the case of CCOC(=O)c1c(-c2cccc(C)c2)csc1NC(=O)c1c(-c2ccccc2)noc1C, the Potency is reported as 7.94 µM (active). O=C1CCCC2=C1C(c1ccccc1)n1c(s/c(=C/c3cccc(F)c3)c1=O)=N2 (stereo not given) was tested, and the max response, negative = inhibition was -0.66% (inactive). With CSc1ccc(C2C(C(=O)Nc3ccccc3)=C(C)Nc3nc4ccccc4n32)cc1 (stereo not given) the max response, negative = inhibition was -7.45% (inactive). For O=C(Cc1c[nH]c2ccccc12)OCCOC(=O)Cc1c[nH]c2ccccc12, the max response, negative = inhibition was 1.16% (inactive). With CCCOC(=O)c1c(NC(=O)c2cnn3c2NC(c2ccccc2)CC3C(F)(F)F)sc2c1CCCC2 (stereo not given) the Potency was 5.01 µM (active). In the case of CN(c1ccccc1)c1ccc(/C=c2\s/c(=C(/C#N)C(=O)C(C)(C)C)n(Cc3ccco3)c2=O)cc1, the Potency is reported as 3.16 µM (active). In the case of COC(=O)c1sccc1NC(=O)c1cc(OC)c(OC)c(OC)c1, the max response, negative = inhibition is reported as 13.7% (inactive). In the case of Cc1ccc(NC(=O)CSc2nc3c([nH]c4ccccc43)c(=O)n2-c2ccccc2)c(C)c1, the max response, negative = inhibition is reported as 12.6% (inactive). COc1ccccc1C(=O)N1CC2(C)CC1CC(C)(C)C2 (stereo not given) was tested, and the max response, negative = inhibition was 16.4% (inactive). With COc1cccc(N2CC(NC(=O)/C=C\c3ccccc3)CC2=O)c1 (stereo not given) the max response, negative = inhibition was -5.97% (inactive). For COc1ccc(/C=N/NC(=O)c2ccc(Cl)cc2)cc1COC(C)=O, the max response, negative = inhibition was 7.25% (inactive). Brc1ccc(-c2csc(N/N=C/c3ccc4c(c3)OCO4)n2)cc1 was tested, and the Potency was 10 µM (active). For O=C(NCc1ccccc1)c1ccc2c(c1)nc1n2CCCCC1, the max response, negative = inhibition was -10.7% (inactive). For CC(=O)COc1ccc2c(-c3ccccc3)cc(=O)oc2c1, the max response, negative = inhibition was 2.99% (inactive). For CCOC(=O)c1c(NC(=O)/C=C/c2ccc(OC)cc2)sc2c1CCC(C)C2 (stereo not given), the max response, negative = inhibition was -18.7% (inactive). In the case of CCOC(=O)c1c(NC(=O)c2ccc(S(=O)(=O)N(CC)CC)cc2)sc2c1CCCCC2, the max response, negative = inhibition is reported as 8.24% (inactive). For COc1ccccc1N1CCN(C(=O)c2cc(-c3ccc(Cl)c(Cl)c3)on2)CC1, the Potency was 25.1 µM (active). COc1ccc(S(=O)(=O)N2CCN(c3ncnc4c(-c5ccccc5)nsc34)CC2)cc1 was tested, and the Potency was 20 µM (active). For COc1ccc(Cl)cc1NC(=O)CCn1c(=O)c2cccn2c2ccccc21, the max response, negative = inhibition was 26.4% (inactive). With CCCSc1ncc(Cl)c(C(=O)Nc2c(C(=O)Nc3ccccc3)oc3ccccc23)n1 the max response, negative = inhibition was -6.15% (inactive). Cc1n[nH]c(=O)n1-c1ccc(Oc2ccccc2)cc1 was tested, and the max response, negative = inhibition was 4.55% (inactive). In the case of Cc1ccccc1NC(=O)Cn1c(=O)n(CCc2ccccc2)c(=O)c2ccccc21, the max response, negative = inhibition is reported as -10.6% (inactive). With CCOc1ccccc1C1CC(c2cccc(NS(C)(=O)=O)c2)=NN1C(=O)c1ccccc1 (stereo not given) the max response, negative = inhibition was 4.98% (inactive). With Cc1nnc(NC(=O)CSc2nc3c([nH]c4ccccc43)c(=O)n2-c2cccc(Cl)c2)s1 the max response, negative = inhibition was 2.35% (inactive). COc1ccc(CCNC(=O)c2cnc3sc(N4CCCCCC4)nn3c2=O)cc1OC was tested, and the max response, negative = inhibition was 2.6% (inactive). With CC(C)(C)C1CCC(=NNC(=O)c2ccc(Br)o2)CC1 (stereo not given) the max response, negative = inhibition was 6.4% (inactive). In the case of COc1cccc(NC(=O)N2CCN(C(=O)c3nsc4ccccc34)CC2)c1, the max response, negative = inhibition is reported as 16.2% (inactive). CCOc1cccc2sc(N3CCN(C(=O)C4CC4)CC3)nc12 was tested, and the max response, negative = inhibition was 4.68% (inactive). For CCCNC(=O)CCC(=O)N1Cc2ccccc2Oc2ncccc21, the max response, negative = inhibition was -4.94% (inactive). In the case of O=C(Nc1ccc(F)cc1F)c1ccc2c(=O)n3c(nc2c1)CCCCC3, the max response, negative = inhibition is reported as -3.34% (inactive). In the case of Cc1noc2ncnc(NCc3ccccc3Cl)c12, the max response, negative = inhibition is reported as -9.31% (inactive). With CC(=O)c1sc(NC(=O)c2ccc(C)cc2)nc1C the max response, negative = inhibition was -25% (inactive). For CCc1nnc(NC(=O)c2cccs2)s1, the max response, negative = inhibition was -8.43% (inactive). In the case of Cc1[nH]c2ccccc2c1C(c1ccccc1)c1cccs1 (stereo not given), the max response, negative = inhibition is reported as 3.04% (inactive). In the case of COc1ccc(Cn2ccnc2SCC(=O)NCc2ccco2)cc1, the max response, negative = inhibition is reported as -5.79% (inactive). For O=C(O)c1ccc(Nc2nc(-c3ccccc3)c3cc(Br)ccc3n2)cc1, the max response, negative = inhibition was 27.1% (inactive). With Cc1cccc(NC(=O)c2nnn(CC(=O)Nc3ccc(C(C)C)cc3)c2N)c1C the Potency was 20 µM (active). In the case of O=C(Cn1c(=O)nc(-c2ccccc2)c2cc(Cl)ccc21)NCc1ccc(Cl)cc1, the max response, negative = inhibition is reported as -1.57% (inactive). With COc1ccccc1CNC(=O)C(Cc1ccccc1)NS(=O)(=O)c1ccc2c(c1)oc(=O)n2C (stereo not given) the max response, negative = inhibition was -15.4% (inactive). For CCOC(=O)c1ccc(NC(=O)CC2C(=O)N(c3cccc(OC)c3)C(=O)N2C2CCCCC2)cc1 (stereo not given), the max response, negative = inhibition was -1.66% (inactive). With CCC(=O)N1CCc2cc(S(=O)(=O)NC(CC(C)C)C(=O)NCCc3cccc(C)c3)ccc21 (stereo not given) the max response, negative = inhibition was -3.67% (inactive). In the case of CCOc1ccc(S(=O)(=O)c2cn(Cc3ccc(OC)cc3)c3ccc(F)cc3c2=O)cc1, the max response, negative = inhibition is reported as 0.948% (inactive). With O=C(NC1CC(=O)N(c2ccc(F)cc2)C1)c1ccc(S(=O)(=O)N2CCCC2)cc1 (stereo not given) the max response, negative = inhibition was 8.64% (inactive). With Cc1cccc(C)c1NC(=O)CSc1ccc([N+](=O)[O-])cn1 the max response, negative = inhibition was -1.59% (inactive). With COc1ccc(CCNC(=O)CCCCn2c(=O)c3ccccc3n(Cc3ccccc3C)c2=O)cc1OC the max response, negative = inhibition was -7.48% (inactive). CC(C)=C(NC(=O)c1ccco1)C(=O)NCCc1nc2ccccc2[nH]1 was tested, and the max response, negative = inhibition was -27.9% (inactive). In the case of Cc1ccc(-c2ccc(CCC(=O)O)n2-c2ccc(C(N)=O)cc2)cc1, the max response, negative = inhibition is reported as -3.67% (inactive). COc1ccc(CCNC(=O)CCCn2c(=O)c3ccccc3n(Cc3ccc(F)cc3Cl)c2=O)cc1OC was tested, and the max response, negative = inhibition was 13.2% (inactive). With CN(CC(=O)Nc1ccccc1F)S(=O)(=O)c1ccc2c(c1)c(=O)n(C)c(=O)n2C the max response, negative = inhibition was -13.2% (inactive). For Cc1ccccc1CNC(=O)CCCn1nc(C)c2sc3ccccc3c2c1=O, the Potency was 25.1 µM (active). COc1cc(-c2nnn(CC(=O)NCc3ccccc3)n2)cc(OC)c1OC was tested, and the max response, negative = inhibition was 25.6% (inactive). COCCOC(=O)C1=C(C)N=c2s/c(=C\c3cccs3)c(=O)n2C1c1cccs1 (stereo not given) was tested, and the max response, negative = inhibition was 14.7% (inactive). With O=c1cc(CO)oc(CN2CCC(Cc3ccccc3)CC2)c1O the max response, negative = inhibition was -8.62% (inactive). For Cc1cccc(C(=O)NCC(=O)OCC(=O)N2CC3(C)CC2CC(C)(C)C3)c1 (stereo not given), the Potency was 12.6 µM (active). With COc1ccc(Cl)cc1NC(=O)C(C)Sc1nc2c(c(=O)[nH]1)CCCC2 (stereo not given) the max response, negative = inhibition was -3.86% (inactive). With O=C(Cn1cc(SCc2ccccc2)c2ccccc21)N1CCCCC1 the max response, negative = inhibition was -0.659% (inactive). O=C(Nc1ccc2nc(SCC(=O)N3CCc4ccccc43)sc2c1)c1ccccc1F was tested, and the max response, negative = inhibition was -3.59% (inactive). CC(CCCc1ccccc1)NC(=O)c1nn(-c2ccc(Cl)cc2)nc1CO (stereo not given) was tested, and the max response, negative = inhibition was 4.3% (inactive). In the case of Cc1c(C2=CCN(S(=O)(=O)c3ccc(Cl)cc3)CC2)c2ccccc2n1C, the Potency is reported as 31.6 µM (active). CCn1c(C)c(C)c2cc(C(=O)NCCc3cc(OC)ccc3OC)ccc21 was tested, and the max response, negative = inhibition was 3.29% (inactive). O=C(N/N=C/c1cc([N+](=O)[O-])ccc1O)/C(=C\c1cccs1)NC(=O)c1ccccc1 was tested, and the Potency was 20 µM (active). In the case of COc1ccc(CN2CCn3ncc(C(=O)Nc4ccc(Cl)cc4Cl)c3C2=O)cc1, the Potency is reported as 5.01 µM (active). With CN(CCCC(=O)Nc1nccs1)S(=O)(=O)c1ccc(Cl)cc1 the max response, negative = inhibition was -7.25% (inactive). O=C(NCc1ccccc1Cl)c1cccn1-c1nnc(N2CCCCC2)s1 was tested, and the max response, negative = inhibition was -7.04% (inactive). For O=C1OC(c2ccc(Cl)cc2)=N/C1=C\c1cccnc1, the max response, negative = inhibition was -2.62% (inactive). With CCOC(=O)Cn1c(N)c(C(=O)OC)sc1=S the max response, negative = inhibition was -4.92% (inactive). In the case of CCOC(=O)C1CCN(C(=O)CSc2c3c(nc4ccc(Cl)cc24)CCCC3)CC1, the max response, negative = inhibition is reported as -19.6% (inactive). For Cc1ccccc1NC(=O)Cn1c(=O)n(CC2CCC(C(=O)NCCc3ccccc3)CC2)c(=O)c2ccccc21 (stereo not given), the max response, negative = inhibition was 3.54% (inactive). For Cc1ccc(C(=O)Oc2coc(CSc3nnc(NC(=O)c4cccs4)s3)cc2=O)cc1C, the Potency was 25.1 µM (active). With CCCCCCC(=O)Nc1nc(C)c(-c2csc(Nc3cc(Cl)ccc3OC)n2)s1 the Potency was 3.16 µM (active). In the case of CCOc1ccc(Nc2oc(/C=C/c3ccc(F)cc3)nc2C#N)cc1, the max response, negative = inhibition is reported as -13.4% (inactive). With COc1ccc(S(=O)(=O)Nc2ccc3c(c2)OCO3)cc1Cl the Potency was 15.8 µM (active). With O=c1cc(Cn2nnc(-c3ccc(Cl)cc3)n2)nc2sccn12 the max response, negative = inhibition was 0.777% (inactive). CCCc1cc(=O)[nH]c(SCC(=O)OCc2ccccc2)n1 was tested, and the max response, negative = inhibition was -0.512% (inactive). In the case of Cc1cc(Cl)ccc1NC(=O)Cc1ccc(NC(=O)N2CCCCc3ccccc32)cc1, the max response, negative = inhibition is reported as 8.39% (inactive). In the case of O=C(Nc1ccc2c(c1)OCO2)c1ccc(N2C(=O)c3ccccc3C2=O)cc1, the Potency is reported as 6.31 µM (active). CCCSc1ncc(Cl)c(C(=O)Nc2sc3c(c2C(=O)NCCOC)CCCC3)n1 was tested, and the max response, negative = inhibition was -6.84% (inactive). With Cc1cccc(N=C2NC(=O)/C(=C/c3cn(C)c4ccccc34)S2)c1 the Potency was 31.6 µM (active). In the case of COc1ccccc1CSc1nc2ccccc2[nH]1, the max response, negative = inhibition is reported as 4.13% (inactive). With Cc1cccc(OCCCC(=O)Nc2sc3c(c2C(N)=O)CCC(C)C3)c1 (stereo not given) the max response, negative = inhibition was 14.1% (inactive). With CCOC(=O)N1CCN(C(=O)c2cc3c(ccc4ccccc43)oc2=O)CC1 the max response, negative = inhibition was -18.3% (inactive). With CCCn1c2ccccc2c2cnn(CC(=O)N3CCCC(C(=O)OCC)C3)c(=O)c21 (stereo not given) the max response, negative = inhibition was -0.857% (inactive). With CC(C(=O)Nc1ccc(Cl)cc1Cl)N1CC=C(c2ccccc2)CC1 (stereo not given) the max response, negative = inhibition was 3.73% (inactive). COc1ccc(/C(C)=N/NC(=O)CCC(=O)Nc2ccc(Cl)cc2Cl)c(OC)c1 was tested, and the max response, negative = inhibition was 9.51% (inactive).

From PubChem BioAssay AID1476 (National Center for Advancing Translational Sciences (NCATS), 2009)
Note: nearly all actives have a fitted effect of over 40% in size.
Potency is the fitted concentration of half-maximal effect.
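Throughout, for max response, negative = inhibition: plate controls were enzyme without inhibitor for no effect and buffer without enzyme for full effect.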
